# Source: the supplement of paper PMC8728848
# About 410 targets per protein were measured; listed, in parts, are those with the strongest signals and a random draw of the rest.
# Assays:
# Assay in all cases: glycan array binding signal (z-score within array); higher = stronger binding
# Conditions in all cases: glycan notation: IUPAC condensed, linker removed
# [1] = target: Fuc(a1-2)Gal(b1-4)GlcNAc(b1-2)Man(a1-3)[Fuc(a1-2)Gal(b1-4)GlcNAc(b1-2)Man(a1-6)]Man(b1-4)GlcNAc(b1-4)GlcNAc
# How it was run: (§1)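 Glycan array binding is given as a within-array Z-score, which can be read as non-binding when negative. The arrays, 3228 of them, came from the Consortium for Functional Glycomics database and were retained only where the protein sequence was available. Z-scores were averaged across arrays of the same protein sequence at different concentrations or buffers and across linkers.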
# [2] = target: Fuc(a1-2)Gal(b1-4)GlcNAc(b1-2)[Fuc(a1-2)Gal(b1-4)GlcNAc(b1-4)]Man(a1-3)[Fuc(a1-2)Gal(b1-4)GlcNAc(b1-2)Man(a1-6)]Man(b1-4)GlcNAc(b1-4)GlcNAc
# How it was run: as §1
# [3] = target: Fuc(a1-2)Gal(b1-4)GlcNAc(b1-3)Gal(b1-4)GlcNAc(b1-2)Man(a1-3)[Fuc(a1-2)Gal(b1-4)GlcNAc(b1-3)Gal(b1-4)GlcNAc(b1-2)Man(a1-6)]Man(b1-4)GlcNAc(b1-4)GlcNAc
# How it was run: as §1
# [4] = target: Fuc(a1-2)Gal(b1-4)[Fuc(a1-3)]GlcNAc(b1-3)Gal(b1-4)[Fuc(a1-3)]GlcNAc(b1-3)Gal(b1-4)[Fuc(a1-3)]GlcNAc
# How it was run: as §1
# [5] = target: Fuc(a1-2)Gal6S(b1-3)GlcNAc6S
# How it was run: as §1
# [6] = target: Fuc(a1-2)[GalNAc(a1-3)]Gal(b1-4)GlcNAc(b1-3)Gal(b1-4)GlcNAc
# How it was run: as §1
# [7] = target: Fuc(a1-2)[GalNAc(a1-3)]Gal(b1-4)GlcNAc(b1-3)GalNAc
# How it was run: as §1
# [8] = target: Fuc(a1-2)[GalNAc(a1-3)]Gal(b1-4)[Fuc(a1-3)]GlcNAc
# How it was run: as §1
# [9] = target: Fuc(a1-3)[GalNAc(b1-4)]GlcNAc
# How it was run: as §1
# [10] = target: Gal(a1-3)Gal(b1-4)GlcNAc(b1-2)Man(a1-3)[Gal(a1-3)Gal(b1-4)GlcNAc(b1-2)Man(a1-6)]Man(b1-4)GlcNAc(b1-4)GlcNAc
# How it was run: as §1
# [11] = target: Gal(a1-3)GalNAc
# How it was run: as §1
# [12] = target: Gal(a1-4)Gal(b1-4)GlcNAc(b1-2)Man(a1-3)[Gal(a1-4)Gal(b1-4)GlcNAc(b1-2)Man(a1-6)]Man(b1-4)GlcNAc(b1-4)GlcNAc
# How it was run: as §1
# [13] = target: Gal(b1-3)GalNAc(a1-3)[Fuc(a1-2)]Gal(b1-4)GlcNAc
# How it was run: as §1
# [14] = target: Gal(b1-3)GlcNAc(a1-3)Gal(b1-4)GlcNAc
# How it was run: as §1
# [15] = target: Gal(b1-3)GlcNAc(b1-2)Man(a1-3)[Gal(b1-3)GlcNAc(b1-2)Man(a1-6)]Man(b1-4)GlcNAc(b1-4)GlcNAc
# How it was run: as §1
# [16] = target: Gal(b1-4)GlcNAc(a1-6)Gal(b1-4)GlcNAc
# How it was run: as §1
# [17] = target: Gal(b1-4)GlcNAc(b1-2)Man(a1-3)[Gal(b1-4)GlcNAc(b1-2)Man(a1-6)]Man(b1-4)GlcNAc(b1-4)GlcNAc
# How it was run: as §1
# [18] = target: Gal(b1-4)GlcNAc(b1-2)[Gal(b1-4)GlcNAc(b1-6)]Man(a1-6)[Gal(b1-4)GlcNAc(b1-2)Man(a1-3)]Man(b1-4)GlcNAc(b1-4)[Fuc(a1-6)]GlcNAc
# How it was run: as §1
# [19] = target: Gal(b1-4)GlcNAc(b1-3)Gal(b1-4)GlcNAc
# How it was run: as §1
# [20] = target: Gal(b1-4)GlcNAc(b1-3)Gal(b1-4)GlcNAc(b1-2)[Gal(b1-4)GlcNAc(b1-3)Gal(b1-4)GlcNAc(b1-6)]Man(a1-6)[Gal(b1-4)GlcNAc(b1-3)Gal(b1-4)GlcNAc(b1-2)Man(a1-3)]Man(b1-4)GlcNAc(b1-4)GlcNAc
# How it was run: as §1
# [21] = target: Gal(b1-4)GlcNAc(b1-3)Gal(b1-4)GlcNAc(b1-3)Gal(b1-4)GlcNAc
# How it was run: as §1
# [22] = target: Gal(b1-4)GlcNAc(b1-3)Gal(b1-4)GlcNAc(b1-3)GalNAc
# How it was run: as §1
# [23] = target: Gal(b1-4)GlcNAc(b1-3)Gal(b1-4)GlcNAc(b1-3)[Gal(b1-4)GlcNAc(b1-3)Gal(b1-4)GlcNAc(b1-6)]GalNAc
# How it was run: as §1
# [24] = target: Gal3S(b1-3)[Fuc(a1-4)]GlcNAc
# How it was run: as §1
# [25] = target: Gal3S(b1-4)[Fuc(a1-3)]Glc6S
# How it was run: as §1
# [26] = target: Gal6S(b1-3)GlcNAc
# How it was run: as §1
# [27] = target: GalNAc(b1-4)GlcNAc(b1-2)Man(a1-3)[GalNAc(b1-4)GlcNAc(b1-2)Man(a1-6)]Man(b1-4)GlcNAc(b1-4)GlcNAc
# How it was run: as §1
# [28] = target: GlcNAc(a1-4)Gal(b1-4)GlcNAc(b1-3)Gal(b1-4)GlcNAc
# How it was run: as §1
# [29] = target: GlcNAc(b1-2)Man(a1-3)[GlcNAc(b1-2)Man(a1-6)]Man(b1-4)GlcNAc(b1-4)GlcNAc
# How it was run: as §1
# [30] = target: GlcNAc(b1-2)[GlcNAc(b1-6)]Man(a1-6)[GlcNAc(b1-2)Man(a1-3)]Man(b1-4)GlcNAc(b1-4)GlcNAc
# How it was run: as §1
# [31] = target: GlcNAc(b1-2)[GlcNAc(b1-6)]Man(a1-6)[GlcNAc(b1-2)Man(a1-3)]Man(b1-4)GlcNAc(b1-4)[Fuc(a1-6)]GlcNAc
# How it was run: as §1
# [32] = target: GlcNAc(b1-3)Gal(b1-4)GlcNAc(b1-2)Man(a1-3)[GlcNAc(b1-3)Gal(b1-4)GlcNAc(b1-2)Man(a1-6)]Man(b1-4)GlcNAc(b1-4)[Fuc(a1-6)]GlcNAc
# How it was run: as §1
# [33] = target: GlcNAc(b1-3)Gal(b1-4)GlcNAc(b1-3)Gal(b1-4)GlcNAc(b1-3)Gal(b1-4)GlcNAc(b1-3)Gal(b1-4)GlcNAc(b1-2)Man(a1-3)[GlcNAc(b1-3)Gal(b1-4)GlcNAc(b1-3)Gal(b1-4)GlcNAc(b1-3)Gal(b1-4)GlcNAc(b1-3)Gal(b1-4)GlcNAc(b1-2)Man(a1-6)]Man(b1-4)GlcNAc(b1-4)[Fuc(a1-6)]GlcNAc
# How it was run: as §1
# [34] = target: GlcNAc(b1-3)Gal(b1-4)GlcNAc(b1-3)[GlcNAc(b1-3)Gal(b1-4)GlcNAc(b1-3)]GalNAc
# How it was run: as §1
# [35] = target: GlcNAc(b1-6)GalNAc
# How it was run: as §1
# [36] = target: Man(a1-2)Man(a1-3)[Man(a1-2)Man(a1-6)]Man
# How it was run: as §1
# [37] = target: Man(a1-3)[Man(a1-6)]Man(b1-4)GlcNAc(b1-4)GlcNAc
# How it was run: as §1
# [38] = target: Neu5Ac(a2-3)Gal(b1-3)GlcNAc(b1-2)Man(a1-3)[Neu5Ac(a2-3)Gal(b1-3)GlcNAc(b1-2)Man(a1-6)]Man(b1-4)GlcNAc(b1-4)GlcNAc
# How it was run: as §1
# [39] = target: Neu5Ac(a2-3)Gal(b1-3)[GlcNAc(b1-6)]GalNAc
# How it was run: as §1
# [40] = target: Neu5Ac(a2-3)Gal(b1-4)[Fuc(a1-3)]GlcNAc(b1-6)[Neu5Ac(a2-3)Gal(b1-3)]GalNAc
# How it was run: as §1
# [41] = target: Neu5Ac(a2-3)[Neu5Ac(a2-6)]GalNAc
# How it was run: as §1
# [42] = target: Neu5Ac(a2-6)Gal(b1-4)GlcNAc(b1-2)Man(a1-3)Man(b1-4)GlcNAc(b1-4)GlcNAc
# How it was run: as §1
# [43] = target: Neu5Ac(a2-6)Gal(b1-4)GlcNAc(b1-2)Man(a1-3)[Man(a1-6)]Man(b1-4)GlcNAc(b1-4)GlcNAc
# How it was run: as §1
# [44] = target: Neu5Ac(a2-6)Gal(b1-4)GlcNAc(b1-2)Man(a1-3)[Neu5Ac(a2-3)Gal(b1-4)GlcNAc(b1-2)Man(a1-6)]Man(b1-4)GlcNAc(b1-4)GlcNAc
# How it was run: as §1
# [45] = target: Neu5Ac(a2-6)Gal(b1-4)GlcNAc(b1-2)Man(a1-3)[Neu5Ac(a2-6)Gal(b1-4)GlcNAc(b1-2)Man(a1-6)]Man(b1-4)GlcNAc(b1-4)[Fuc(a1-6)]GlcNAc
# How it was run: as §1
# [46] = target: Neu5Ac(a2-6)Gal(b1-4)GlcNAc(b1-2)Man(a1-6)[Gal(b1-4)GlcNAc(b1-2)Man(a1-3)]Man(b1-4)GlcNAc(b1-4)GlcNAc
# How it was run: as §1
# [47] = target: Neu5Ac(a2-6)Gal(b1-4)GlcNAc(b1-2)[Neu5Ac(a2-6)Gal(b1-4)GlcNAc(b1-4)]Man(a1-3)[GlcNAc(b1-4)][Neu5Ac(a2-6)Gal(b1-4)GlcNAc(b1-2)[Neu5Ac(a2-6)Gal(b1-4)GlcNAc(b1-6)]Man(a1-6)]Man(b1-4)GlcNAc(b1-4)GlcNAc
# How it was run: as §1
# [48] = target: Neu5Ac(a2-6)Gal(b1-4)GlcNAc(b1-6)[Gal(b1-3)GlcNAc(b1-3)]Gal(b1-4)Glc
# How it was run: as §1
binder,measurement,setting,value
RBMC2 (Vibrio cholerae) (protein) KISVRSGFAIDAIGASASTLVGGTGGNLNAAVNVKDIKAIDLTWGKYYWGGYHLLALDFRMSNGSVISMGSKNYAYSKQTERFTVPAGSRIKGIKAWTAGWLLDGVQFELA,glycan array binding signal (z-score),[1],1.19
same,glycan array binding signal (z-score),[2],0.016
same,glycan array binding signal (z-score),[3],3.69
same,glycan array binding signal (z-score),[4],-0.273
same,glycan array binding signal (z-score),[5],-0.121
same,glycan array binding signal (z-score),[6],-0.171
same,glycan array binding signal (z-score),[7],-0.327
same,glycan array binding signal (z-score),[8],-0.4
same,glycan array binding signal (z-score),[9],-0.311
same,glycan array binding signal (z-score),[10],3.79
same,glycan array binding signal (z-score),[11],-0.276
same,glycan array binding signal (z-score),[12],4.07
same,glycan array binding signal (z-score),[13],-0.258
same,glycan array binding signal (z-score),[14],-0.3
same,glycan array binding signal (z-score),[15],3.3
same,glycan array binding signal (z-score),[16],-0.466
same,glycan array binding signal (z-score),[17],-0.184
same,glycan array binding signal (z-score),[18],0.211
same,glycan array binding signal (z-score),[19],-0.235
same,glycan array binding signal (z-score),[20],-0.097
same,glycan array binding signal (z-score),[21],-0.368
same,glycan array binding signal (z-score),[22],-0.363
same,glycan array binding signal (z-score),[23],-0.254
same,glycan array binding signal (z-score),[24],-0.327
same,glycan array binding signal (z-score),[25],-0.305
same,glycan array binding signal (z-score),[26],-0.328
same,glycan array binding signal (z-score),[27],1.47
same,glycan array binding signal (z-score),[28],-0.281
same,glycan array binding signal (z-score),[29],3.67
same,glycan array binding signal (z-score),[30],-0.232
same,glycan array binding signal (z-score),[31],-0.178
same,glycan array binding signal (z-score),[32],3.51
same,glycan array binding signal (z-score),[33],1.92
same,glycan array binding signal (z-score),[34],-0.222
same,glycan array binding signal (z-score),[35],-0.19
same,glycan array binding signal (z-score),[36],-0.48
same,glycan array binding signal (z-score),[37],4.41
same,glycan array binding signal (z-score),[38],-0.017
same,glycan array binding signal (z-score),[39],-0.155
same,glycan array binding signal (z-score),[40],-0.025
same,glycan array binding signal (z-score),[41],-0.245
same,glycan array binding signal (z-score),[42],-0.132
same,glycan array binding signal (z-score),[43],12.3
same,glycan array binding signal (z-score),[44],3.39
same,glycan array binding signal (z-score),[45],3.57
same,glycan array binding signal (z-score),[46],3.52
same,glycan array binding signal (z-score),[47],-0.425
same,glycan array binding signal (z-score),[48],-0.398
